Assay outcomes (PubChem BioAssay)
NS1 inh = influenza NS1 inhibition; Potency, µM (titrated, usually from 46.1 µM); 270,000 compounds, 0.4% hits; calls by dose curve; further: actives are rising curves; nearly all actives have a fitted effect of over 50% in size
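S. cerevisiae expressing influenza A NS1, grown in glucose, washed, then diluted 1:100 into pH 6.0 -URA galactose medium with 23 nl compound. Growth recovery read as OD600; NS1-free strain serves as control.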
Sm TGR block = inhibitors of Schistosoma mansoni thioredoxin glutathione reductase | Q962Y6 | purified TGR, DTNB reduction, TNB absorbance 405 nm | Potency, µM (series often up to 114 µM), usual class: inhibitors | 360,000 compounds, 3% hits | AID 485364; further: nearly all actives have a fitted effect of over 60% in size
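Kinetic colorimetric format: TGR-catalysed, NADPH-driven DTNB reduction monitored via TNB absorbance. Enzyme dispensed at 20 nM; compound exposure 15 min at room temperature before reaction start.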
AMA1-RON2 inh = inhibitors of Plasmodium falciparum AMA1-RON2 interaction. AlphaScreen AMA1-biotinylated RON2 peptide binding. Potency, µM (top dose mostly 58.2 µM), most hits filed as inhibitors. 360,000 compounds, 0.2% hits. AID 720542; further: nearly all actives have a fitted effect of over 45% in size
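AMA1 (3D7) with his tag at 25 nM final met compounds first, then biotinylated RON2 peptide at 25 nM; detection used donor plus acceptor beads, 10 µg/mL apiece, read by AlphaScreen after 30 min at room temperature.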
Pf growth 96h = P. falciparum growth inhibition at 96 hours; P. falciparum luciferase reporter growth, 96 h; 320,000 compounds, 6.9% hits; Potency, µM (highest dose often 28.7 µM), actives largely listed as inhibitors
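Infected RBCs, 2% Hct / 0.05% parasitemia final; luciferase-reporter P. falciparum; cpd 96 h, 37 C, 5% CO2; luciferase detection reagent; luminescence.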
Pf growth 48h = inhibits P. falciparum growth in the first generation, 48 h; 310,000 compounds, 5.9% hits; P. falciparum luciferase growth in erythrocytes, 48 h; Potency, µM (series often up to 28.7 µM), most hits filed as inhibitors; AID 504832
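Compounds are pin-transferred into medium, infected erythrocytes (2% hematocrit, 0.1% parasitemia final) are added, and plates sit one parasite generation at 37 C in 5% CO2. Detection reagent is then added and luminescence measured.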
Of the large screens only hits and unclear results are named; the others gave an inactive call. A selection: hits, their analogues and other compounds. The true share with any hit is near 11%. Unless noted, the call rests on the fitted dose curve; in most records, active means well fitted curve in the direction sought with a large enough effect; inconclusive means small, poorly fitted or top-dose-only effect, or another doubt; inactive means no such curve, though single readings can be large; an effect the other way counts as inactive or inconclusive.

O=C1Nc2ccccc2Oc2cc([N+](=O)[O-])ccc21	none (no result: NS1 inh)
COc1cc(/C=N/NC(=S)NC2CC3C=CC2C3)cc(OC)c1OC (stereo not given)	Pf growth 96h 2.9µM, Pf growth 48h 5.2µM
CCOC(=O)c1cc(NC(=O)c2ccccc2)c(=O)oc1C(F)(F)F	Pf growth 48h inconclusive (no result: NS1 inh)
COCCn1c(-c2ccccc2Cl)nc2c(c(=O)c3ccccc3n2C)c1=O	Pf growth 96h inconclusive
CCn1cnc2cc(NCc3ccc(OC)cc3)ccc21	none (no result: Pf growth 48h)
O=C(O)c1ccc(Cn2ccc3ccccc32)o1	NS1 inh inconclusive
CC(C)(C)c1cc(NC(=O)c2ccc(OC3CCCC3)cc2)no1	Pf growth 96h 12µM, Pf growth 48h 12µM
O=C(NCc1ccc2c(c1)OCO2)OCc1ccccc1	none (no result: NS1 inh, Sm TGR block, Pf growth 96h, Pf growth 48h)
Cc1noc(C)c1COc1ccc(C(=O)Nc2ncccc2O)cc1	Pf growth 96h inconclusive, Pf growth 48h 7.4µM (no result: NS1 inh)
O=C(CCS(=O)(=O)c1nc(-c2cccs2)cc(C(F)(F)F)n1)Nc1cccc(O)c1	Sm TGR block 31.6µM (no result: NS1 inh, AMA1-RON2 inh, Pf growth 96h, Pf growth 48h)
CC(=O)c1cccc(NC(=O)C(C)OC(=O)c2ccc(-n3cnnn3)cc2)c1 (stereo not given)	Pf growth 96h 11.7µM, Pf growth 48h 10.4µM (no result: NS1 inh)
Cc1cc(C)c(NC(=O)CCN2C(=O)c3ccccc3Sc3ncccc32)c(C)c1	none (no result: NS1 inh, AMA1-RON2 inh, Pf growth 96h, Pf growth 48h)
CC1CCCCC1NC(=O)c1cn(C)c2ccc(S(=O)(=O)N3CCCC3)cc2c1=O (stereo not given)	Pf growth 48h 8.28µM
OCCNc1nc(Nc2ccc(Br)cc2)nc2ccccc12	Pf growth 96h inconclusive, Pf growth 48h 0.93µM (no result: NS1 inh)
Cn1c(N)c(C(=O)COC(=O)C2(c3cccc(F)c3)CCCC2)c(=O)n(C)c1=O	Pf growth 96h 13µM, Pf growth 48h 7.4µM
Cc1cc(C)cc(N(C(=O)Cn2nnc3ccccc32)C(C(=O)NCc2ccco2)c2ccncc2)c1 (stereo not given)	Sm TGR block 35µM
Clc1ccc(-n2nnnc2CN2CCOCC2)cc1	none
Cc1ccc(C(=O)CCC(=O)CCC(=O)O)cc1	none (no result: NS1 inh, Sm TGR block, Pf growth 96h, Pf growth 48h)
CC[C@@H](C)[C@H](NC(=O)OCc1ccccc1)c1nnc([C@@H](NC(=O)OCc2ccccc2)[C@@H](C)CC)o1	Pf growth 96h 10µM, Pf growth 48h 10µM
COc1ccc(C(CNC(=O)c2ccc(OCc3c(C)noc3C)cc2)N2CCCC2)cc1 (stereo not given)	Pf growth 96h 3.7µM, Pf growth 48h 4.7µM (no result: NS1 inh)
Cc1cc(C)n(-c2nc(NCCC(C)C)c3c4c(sc3n2)COC(C)(C)C4)n1	Pf growth 96h 3.7µM (no result: Pf growth 48h)
CCCN(CC(=O)Nc1ccccc1C)C(=O)/C=C/c1ccc(OCC)c(OC)c1	Pf growth 96h inconclusive, Pf growth 48h 9.3µM (no result: NS1 inh)
CC(C)OC(=O)N(C)C[C@@H]1OCc2cnnn2CCCC(=O)N([C@H](C)CO)C[C@H]1C	none (no result: NS1 inh, Sm TGR block, Pf growth 96h, Pf growth 48h)
CCC1(C)CC(CCN(Cc2ccco2)C(C)=O)(c2ccccc2)CCO1 (stereo not given)	Pf growth 96h 4.1µM, Pf growth 48h inconclusive (no result: Sm TGR block)
CCN(CC)S(=O)(=O)c1ccc(N2CCOCC2)c(NC(=O)Cc2ccc(Cl)cc2)c1	Pf growth 96h 12µM, Pf growth 48h 12µM
COc1ccc(CCNC(=S)N2CCN(S(=O)(=O)c3cccc(F)c3)CC2)cc1	Pf growth 96h inconclusive, Pf growth 48h inconclusive (no result: NS1 inh)
O=[N+]([O-])/C(C(Cl)=C(Cl)Cl)=C1\Nc2ccccc2O1	Sm TGR block 14.1µM
CCOc1ccc(CCNC(=O)Cn2nnc(-c3ccccc3)n2)cc1OCC	none (no result: NS1 inh, AMA1-RON2 inh, Pf growth 96h, Pf growth 48h)
c1ccc(-c2cc3ncc4c(n3n2)-c2ccccc2OC4)cc1	none (no result: NS1 inh, AMA1-RON2 inh, Pf growth 96h, Pf growth 48h)
CC(NS(=O)(=O)c1ccc2c(c1)CC(=O)N2C)c1ccccc1 (stereo not given)	Pf growth 96h inconclusive
Cc1ccc(S(=O)(=O)Nc2cccc3c2O[C@H](CN(C)C(=O)Nc2cccc4ccccc24)[C@H](C)CN([C@H](C)CO)C3=O)cc1	none (no result: NS1 inh, Sm TGR block, Pf growth 96h, Pf growth 48h)
Nc1cc(=O)n(Cc2ccccc2)c(=O)n1-c1ccc(Cl)cc1	Pf growth 96h inconclusive, Pf growth 48h 10µM
COc1cc2c(cc1OC)C(c1ccccc1O)N(C1CC(=O)N(c3ccccc3)C1=O)CC2 (stereo not given)	Sm TGR block 10µM (no result: Pf growth 96h)
COc1ccc(N(Cc2ccccc2)S(=O)(=O)c2cccc(C(=O)Nc3ncccc3C)c2)cc1	Pf growth 96h inconclusive, Pf growth 48h inconclusive (no result: NS1 inh)
O=C(c1ccc2c(=O)n3c(nc2c1)CCCCC3)N1CCN(C(c2ccccc2)c2ccccc2)CC1	Pf growth 96h 1.9µM (no result: Pf growth 48h)
CCOC(=O)N/N=C\C=C\c1ccco1	Sm TGR block 22µM, Pf growth 96h inconclusive
CCCC(=O)N1CCCC1(C)C(=O)Nc1ccc(OC(F)F)cc1 (stereo not given)	none (no result: NS1 inh, Sm TGR block, Pf growth 96h, Pf growth 48h)
CCn1c(Cc2ccccc2)nnc1SCC(=O)c1c(N)n(C2CC2)c(=O)[nH]c1=O	Pf growth 96h 9.3µM, Pf growth 48h inconclusive (no result: NS1 inh)
COc1ccc(OC)c(S(=O)(=O)NCC(c2ccco2)S(=O)(=O)c2ccccc2)c1 (stereo not given)	Sm TGR block 0.32µM (no result: NS1 inh)
CCc1c(C)[nH]c2c1C(=O)C(CN1CCOCC1)CC2 (stereo not given)	none (no result: Sm TGR block, Pf growth 96h, Pf growth 48h)
O=C(OCCCCN1C(=O)c2ccccc2C1=O)c1n[nH]c2ccccc12	Pf growth 96h 13µM, Pf growth 48h inconclusive
OC1(c2ccc(F)cc2)CCNC1 (stereo not given)	none
O=C(CSc1ncc(-c2ccccc2)nn1)NCc1ccco1	Sm TGR block inconclusive
COc1cccc(N(C(=O)Cn2nnc3ccccc32)C(C(=O)NCc2ccco2)c2cccnc2)c1 (stereo not given)	Pf growth 48h 8.3µM (no result: Pf growth 96h)
COc1ccc(CCNc2oc(-c3ccccc3OC)nc2C#N)cc1	Sm TGR block 14.1µM
CCCc1cc(=O)oc2c3c(cc(OCC(=O)NCCN4CCOCC4)c12)OC(C)(C)CC3	Pf growth 96h 9.3µM, Pf growth 48h inconclusive
O=C(C1COc2ccccc2O1)N1CCN(c2nc3c(F)cc(F)cc3s2)CC1 (stereo not given)	none (no result: NS1 inh)
O=S(=O)(NCC(c1ccco1)N1CCN(c2ccccc2)CC1)c1cc(F)ccc1F (stereo not given)	none (no result: NS1 inh, AMA1-RON2 inh, Pf growth 96h, Pf growth 48h)
COc1ccccc1N1CCN(C(=O)CN(c2ccccc2OC)S(=O)(=O)c2ccccc2)CC1	Pf growth 96h 1.3µM, Pf growth 48h inconclusive
CC(C)NC(=S)NN=C1c2ccccc2-c2ccccc21	Pf growth 96h inconclusive (no result: NS1 inh)
CCN(CC)CCC[C@H](C)Nc1c2ccc(Cl)cc2nc2ccc(OC)cc12	Pf growth 96h 0.0953µM, Pf growth 48h 0.0379µM (no result: NS1 inh, Sm TGR block, AMA1-RON2 inh)
C=CCn1c(O)c(N=NC(=O)CNC(=O)/C=C/c2ccco2)c2ccccc21	NS1 inh inconclusive, Sm TGR block 18µM
COc1ccc(NC(=O)N(C)C[C@H]2OCc3cnnn3CCCC(=O)N([C@@H](C)CO)C[C@H]2C)c(OC)c1	none (no result: NS1 inh, Sm TGR block, Pf growth 96h, Pf growth 48h)
CC(C)(C)c1ccc(Oc2ccc(NC(=O)c3ccco3)cn2)cc1	Pf growth 96h 8.3µM, Pf growth 48h 2.1µM
